High-throughput results deposited in PubChem BioAssay by several laboratories.
Only some compounds are listed: those with a hit (about 12% of all), similar ones and a draw of the others.
L major viab: reduces viability of Leishmania major promastigotes; resazurin fluorescence viability; inhibition, % at 10 µM; hit rate 9% among 200,000; AID 1063; in the data active means inhibition above about 50%;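 further: promastigotes grown with compound for 44 hours at 28 °C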
WT yeast gro inh: growth inhibition of WT yeast, mitochondrial fusion screen | inhibition, % at 10 µM | mitochondrial fusion phenotypic screen, WT strain | AID 1362 | hit rate 2.1% among 190,000; in the data active means inhibition above about 58%; tested in S. cerevisiae
Arbovirus inh: antivirals against arbovirus infection; AID 1251; hit rate 0.37% among 200,000; inhibition, % at 10 µM; arbovirus infection cell-based antiviral screen; in the data active means inhibition above about 30%
CHOP inhibitor: blocks CHOP induction under ER stress; CHO-K1 CHOP-promoter luciferase, tunicamycin-induced, 15-18 h; inhibition, % at 10 µM; hit rate 3.8% among 220,000;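 active means compounds that reduced the stress-induced luciferase reporter signal by more than about 70% of percent inhibition, limit read from the data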;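 further: 0% = tunicamycin plus vehicle and 100% = wells without tunicamycin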
Active calls of the source: *; nt = not tested or not shown.

SMILES | L major viab | WT yeast gro inh | Arbovirus inh | CHOP inhibitor
CCCCSc1ncnc2[nH]ncc12 | nt | nt | nt | 8
CC(Oc1ccc(Cl)cc1Cl)C(=O)NNC(=O)C(=O)N1CCCCC1 (centres undefined) | 60* | -32 | -3 | 44
CCOc1ccc(/C=C2/SC(=S)N(n3c(C)ccc3C)C2=O)cc1 | 21 | 46 | 23 | 21
COc1ccccc1NS(=O)(=O)c1ccc(N/N=C/C=C/c2ccccc2[N+](=O)[O-])c([N+](=O)[O-])c1 | 50* | 4 | -1 | -9
Cc1c(/C=N/NC(=O)c2cccnc2)c2ccccn2c1C(=O)c1ccc(F)cc1 | 53* | -2 | 16 | -12
Cc1cc(N2CCCCC2)n2ncc(-c3ccc(Cl)cc3)c2n1 | 3 | 58* | -6 | 35
Cc1ccc(/C(N)=N/OC(=O)CSc2ccccc2)cc1 | -7 | 10 | -2 | -19
O=C(NCc1ccc(F)cc1)c1ccc(N2CCc3ccccc32)c([N+](=O)[O-])c1 | 92* | 23 | -5 | 57
O=Cc1cn(CC(=O)N2CCc3ccccc32)c2ccccc12 | -6 | -13 | 2 | 18
Cc1onc(-c2c(F)cccc2Cl)c1C(=O)N1CCN(c2ncc(Br)cn2)CC1 | nt | nt | nt | 6
c1ccc(Nc2cccc3c(Nc4ccccc4)cccc23)cc1 | nt | nt | nt | 79*
O=C(Nc1nc(-c2ccccn2)cs1)c1ccco1 | 100* | 18 | -28 | 31
CCOC(=O)N1CCC(N(CCOC)C(=S)Nc2cccc(SC)c2)CC1 | 65* | 23 | 4 | 13
CCOc1ccc(C)cc1S(=O)(=O)n1ccnc1 | 5 | 10 | 2 | 2
Cc1ccc(S(=O)(=O)Nc2cccc3cccnc23)cc1 | 100* | 53 | -45 | -167
COc1ccc(/C=C2\CCC/C(=C\C=N\N(C)C)C2=O)cc1 | 93* | 11 | 0 | 27
CCS(=O)(=O)NCC(c1cccnc1)N1CCN(c2ccccc2)CC1 (centres undefined) | 38 | -14 | 6 | 10
O=C(COC(=O)Cc1ccc(Cl)cc1Cl)Nc1ccc(OC(F)F)cc1 | 70* | 30 | 0 | 22
Cc1ccc(C(=O)NCC(=O)OCC(=O)Nc2ccc(Cl)cc2C(F)(F)F)cc1C | -9 | -29 | -3 | 12
CC(O)CNCCCOc1cccc(C(F)(F)F)c1 (centres undefined) | 67* | 6 | 0 | 17
Cn1c(SCc2ccccn2)nc2c1c(=O)[nH]c(=O)n2C | nt | nt | nt | -4
COC(=O)C1=C(C)N(c2ccc(C)c(C)c2)/C(=C/c2ccc(O)cc2)C1=O | 99* | 6 | -18 | 8
CCn1c(/C=C2\C(=O)N(C)c3ccccc32)nc2ccccc2c1=O | 32 | 2 | 6 | 1
COc1cccc(-n2cc(CNCc3cn(C)nc3-c3ccccc3F)cn2)c1 | 1 | 1 | 2 | 16
COc1ccc(-c2nnn(CCc3nn[nH]n3)n2)cc1 | -4 | nt | nt | nt
SMILES | L major viab | WT yeast gro inh | Arbovirus inh | CHOP inhibitor
Cc1ccc(S(=O)(=O)N(C)C)cc1NC(=O)C1CCCCC1 | nt | nt | nt | 4
CCCCCCC(=O)N/N=C/c1ccc(Br)cc1 | 18 | -13 | -24 | 93*
O=S(=O)(c1ccc2ccccc2c1)N1CCCCCC1 | -6 | -8 | 6 | 21
Cc1ccc(OCCNC(=O)c2cc(C(=O)NCCOc3ccc(C)cc3)cc([N+](=O)[O-])c2)cc1 | 99* | 22 | 8 | 44
C/C(=N/N=C1/NC(=O)CC(C(=O)Nc2ccccc2)S1)c1cccs1 (centres undefined) | 78* | 4 | 15 | 12
Cc1ccc(SCC(=O)O/N=C(\N)c2cccc([N+](=O)[O-])c2)cc1 | -3 | 59* | 1 | 14
CN1CCN(C(=O)c2ccc(Cl)c(S(=O)(=O)N3CCCCC3)c2)CC1 | -9 | -17 | 1 | 25
COc1ccc(CNC(=O)C(C)N2C(=O)COc3ccc(C)cc32)c(OC)c1 (centres undefined) | nt | nt | nt | 11
Cc1cccc2sc(NC(=O)c3ccc(Cl)s3)nc12 | 12 | 26 | 19 | 56
CC1Cc2ccccc2N1c1ncnc(N)c1[N+](=O)[O-] (centres undefined) | 3 | -7 | 8 | 72*
COc1cccc(/C=N/n2c(-c3ccco3)nc3ccccc3c2=O)c1OC | 17 | 6 | -1 | 43
O=S(=O)(Cc1c(F)cccc1Cl)c1ncn[nH]1 | -4 | -17 | -2 | 3
C=CCN1CC(c2nc3ccccc3n2Cc2cccc3ccccc23)CC1=O (centres undefined) | 87* | -6 | -13 | 22
CCC(=O)N1CCc2cc(S(=O)(=O)NC(CC(C)C)C(=O)N3CCc4ccccc43)ccc21 (centres undefined) | 100* | -7 | -6 | 50
Cc1ccccc1N=CC1=C(O)c2ccccc2C1=O | -1 | 32 | -9 | 78*
O=C(COC(=O)C(Cc1ccccc1)NC(=O)c1ccc(Cl)cc1)c1ccc(Cl)cc1 (centres undefined) | 54* | 10 | -4 | 30
Cc1ccc(S(=O)(=O)c2ccc(Cl)cc2)cc1S(=O)(=O)N1CCN(C)CC1 | 99* | 3 | -3 | 12
O=C(Nc1nc2ccccc2n1CCN1CCOCC1)c1ccc(COc2ccccc2Br)o1 | 55* | 22 | -15 | -38
CCOc1ccccc1CN1CCN(CC2=Cc3cc(OC)ccc3OC2)CC1CCO (centres undefined) | nt | nt | nt | 23
Cc1cc(S(=O)(=O)N(Cc2ccccn2)Cc2ccco2)ccc1-n1cnnn1 | -6 | -12 | 2 | 5
O=C1/C(=C/c2ccc(C(=O)O)cc2)CCC/C1=C\c1ccc(C(=O)O)cc1 | 66* | 6 | 5 | 10
O=C(O)c1cccnc1Sc1ccc(Cl)cc1 | 5 | 0 | 2 | 19
O=C(Nc1cc(Cl)ccn1)C1(c2ccccc2)CC1(Cl)Cl (centres undefined) | nt | nt | nt | 19
S=c1[nH]nc(-c2ccncc2)n1/N=C/c1cccc(Cl)c1 | nt | nt | nt | 0
CC(C)(C)n1nnnc1C(c1cccc(C#N)c1)N1CCC(Cc2ccccc2)CC1 (centres undefined) | 83* | 17 | -9 | 80*
SMILES | L major viab | WT yeast gro inh | Arbovirus inh | CHOP inhibitor
COC(=O)c1ccc(N2C(=O)c3cc(N4CCOCC4)c([N+](=O)[O-])cc3C2=O)cc1 | -4 | -4 | 0 | 6
c1ccc(COc2cccc(CN3CCN(c4ccccn4)CC3)c2)cc1 | 79* | 9 | 7 | -19
NC(=S)N/N=C/c1ccc(-c2cc(Cl)c(Cl)cc2Cl)o1 | 78* | 27 | -28 | 62
C=CC[n+]1c(/C=C2\C=Cc3cc(C)ccc3N2CC)ccc2ccccc21 | 100* | 79 | -30 | 72*
COc1ccc(-n2c(COc3ccccc3)nnc2SCc2ccc(C#N)cc2)cc1 | 100* | 15 | -6 | -13
CC(C)N(CCc1ccncc1)C(=O)Nc1ccc(Cl)c(Cl)c1 | 92* | 17 | 1 | 35
CC(C)NCCOc1cccc(Br)c1 | -2 | -18 | 5 | 62
Cc1ccc(/C=N/N(Cc2ccccc2)c2ccccc2)o1 | 2 | -10 | 4 | 20
Cn1c(=O)c2c(nc(NCc3cccnc3)n2Cc2cccc(C(F)(F)F)c2)n(C)c1=O | 95* | -5 | 4 | 28
